From PubChem BioAssay (EPA / NIEHS)
Inconclusive results are not listed. Calls of active or inactive are those of the source. The calls were made as follows: active = hit-call score of the fitted dose curve at least 0.9, where 1 is the maximum; inconclusive = response in the unintended direction; inactive = score below 0.9.

Experiments:
[1] = molecular target: Cellular tumor antigen p53 (Homo sapiens) (UniProt P04637); assay: TOX21_p53_BLA_p2_ratio: Tox21 HCT-116 p53 Agonism Beta-lactamase Assay, Ratio, Phase 2 (AID 2283592)
Chain of Cellular tumor antigen p53 (Homo sapiens) (P04637 whole entry, looked up): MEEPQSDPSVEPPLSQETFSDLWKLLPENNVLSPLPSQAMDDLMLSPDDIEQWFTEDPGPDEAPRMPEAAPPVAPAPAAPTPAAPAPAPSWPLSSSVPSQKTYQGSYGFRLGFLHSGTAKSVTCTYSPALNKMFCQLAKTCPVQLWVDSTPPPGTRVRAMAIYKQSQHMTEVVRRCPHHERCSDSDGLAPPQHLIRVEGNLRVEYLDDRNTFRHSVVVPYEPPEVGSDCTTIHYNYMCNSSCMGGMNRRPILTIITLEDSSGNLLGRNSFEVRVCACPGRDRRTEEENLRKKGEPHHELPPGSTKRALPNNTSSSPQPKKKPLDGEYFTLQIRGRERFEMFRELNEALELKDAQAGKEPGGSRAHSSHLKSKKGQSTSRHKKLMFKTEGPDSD
Method in brief: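 DMSO-normalized, positive-direction endpoint derived from the 460 nm/530 nm FRET ratio in HCT116 p53 beta-lactamase reporter cells exposed 16 h at 37C and loaded with CCF4-AM for 2 h.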

[2] = TOX21_p53_BLA_p3_viability: Viability Assessment in the Tox21 HCT-116 p53 Agonism Beta-lactamase Assay, Phase 3 (AID 2283593);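 also: cells exposed to compound for 16 h before reading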
Method in brief: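 Cellular ATP was quantified by CellTiter-Glo luminescence, read after 30 min at room temperature. Beforehand, HCT116 cells (4000/well) received compound 5 h post-seeding, 217-fold diluted from DMSO, then incubated 16 h at 37C.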

[3] = molecular target: Cellular tumor antigen p53 (Homo sapiens) (UniProt P04637); assay: TOX21_p53_BLA_p3_ratio: Tox21 HCT-116 p53 Agonism Beta-lactamase Assay, Ratio, Phase 3 (AID 2283596)
Method in brief: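 Cells were seeded at 4000/well, rested 5 h at 37C, then dosed with DMSO compound solutions (217-fold dilution) for 16 h. CCF4-AM substrate was loaded for 2 h at room temperature, and the 460/530 nm emission ratio was fitted for gain of signal versus DMSO.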

[4] = molecular target: Cellular tumor antigen p53 (Homo sapiens) (UniProt P04637); assay: TOX21_p53_BLA_p5_ratio: Tox21 HCT-116 p53 Agonism Beta-lactamase Assay, Ratio, Phase 5 (AID 2283599)
Method in brief: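 Beta-lactamase reporter ratio (blue 460 nm over green 530 nm, 405 nm excitation) after 2 h CCF4-AM loading, in HCT-116 cells exposed 16 h at 37 C to compounds pinned at 217-fold dilution. Increases relative to DMSO baseline scored.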

[5] = TOX21_p53_BLA_p5_viability: Viability Assessment in the Tox21 HCT-116 p53 Agonism Beta-lactamase Assay, Phase 5 (AID 2283600)
Method in brief: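 Here cell health was gauged by ATP levels in wells holding 4000 cells, each treated 16 h with DMSO-delivered compounds at 217-fold dilution; reduced luminescence marked toxicity.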

[6] = molecular target: Cellular tumor antigen p53 (Homo sapiens) (UniProt P04637); assay: TOX21_p53_BLA_p4_ratio: Tox21 HCT-116 p53 Agonism Beta-lactamase Assay, Ratio, Phase 4 (AID 2283601)
Method in brief: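 Signal is the blue/green (460nm/530nm) ratio of cleaved versus uncleaved CCF4-AM substrate, read after 2 h substrate loading. Cells were HCT116 carrying the p53-responsive beta-lactamase reporter, dosed 16 h at 37C, 5% CO2; CellTiter-Glo measured in parallel.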

In the case of O=Cc1c(Cl)cccc1Cl, the outcome [1] was “inactive”, the outcome [2] was “inactive” and the outcome [3] was “inactive”. The outcome [4] was “inactive”, the outcome [5] was “inactive” and the outcome [6] was “inactive”.
With CC(C)=O the outcome [1] was “inactive”, the outcome [2] was “inactive” and the outcome [3] was “inactive”. For the same compound, the outcome [4] was “inactive”, the outcome [5] was “inactive” and the outcome [6] was “inactive”.
In the case of COCC(C)OC(C)=O (configuration not stated), the outcome [1] was “inactive”, the outcome [2] was “inactive” and the outcome [3] was “inactive”. The outcome [4] was “inactive” and the outcome [5] was “inactive”.
With O=C(NCN1CCOCC1)c1cnccn1 the outcome [1] was “inactive”, the outcome [2] was “inactive” and the outcome [3] was “inactive”. The outcome [4] was “inactive”, the outcome [5] was “inactive” and the outcome [6] was “inactive”.
In the case of O=C1Nc2ccc([N+](=O)[O-])cc2C1=O, the AC50 [1] was 74.4 µM (active), the outcome [2] was “inactive” and the AC50 [3] was 85.2 µM (active). The AC50 [4] was 82.1 µM (active), the outcome [5] was “inactive” and the AC50 [6] was 72.8 µM (active).
With Cc1cc(C(C)(C)C)cc(C)c1CC1=NCCN1 the outcome [1] was “inactive”, the outcome [2] was “inactive” and the outcome [3] was “inactive”. For the same compound, the outcome [4] was “inactive”, the outcome [5] was “inactive” and the outcome [6] was “inactive”.
For CCCc1ccc(C(=O)O)cc1, the outcome [1] was “inactive”, the outcome [2] was “inactive” and the outcome [3] was “inactive”. The outcome [4] was “inactive”, the outcome [5] was “inactive” and the outcome [6] was “inactive”.
In the case of O=Cc1ccccc1[N+](=O)[O-], the AC50 [1] was 70.6 µM (active), the outcome [2] was “inactive” and the outcome [3] was “inactive”. For the same compound, the AC50 [4] was 68 µM (active), the outcome [5] was “inactive” and the outcome [6] was “inactive”.
For Cn1nnc2c(C(N)=O)ncn2c1=O, the outcome [1] was “inactive”, the outcome [2] was “inactive” and the outcome [3] was “inactive”. The outcome [4] was “inactive”, the outcome [5] was “inactive” and the outcome [6] was “inactive”.
In the case of CC(=O)OCC1=C(C(=O)O)N2C(=O)[C@@H](NC(=O)Cc3cccs3)[C@H]2SC1, the outcome [1] was “inactive”, the outcome [2] was “inactive” and the outcome [3] was “inactive”. The outcome [4] was “inactive”, the outcome [5] was “inactive” and the outcome [6] was “inactive”.
In the case of CCCCN(CCCC)CCCOC(=O)c1ccc(N)cc1, the outcome [1] was “inactive”, the outcome [2] was “inactive” and the outcome [3] was “inactive”. The outcome [4] was “inactive”, the outcome [5] was “inactive” and the outcome [6] was “inactive”.
For CCCCOC(=O)/C=C\C(=O)OCCCC, the outcome [1] was “inactive”, the outcome [2] was “inactive” and the outcome [3] was “inactive”. For the same compound, the outcome [4] was “inactive”, the outcome [5] was “inactive” and the outcome [6] was “inactive”.
For Cc1cccc(C)c1NC(=O)CC12CCCN1CCC2, the outcome [1] was “inactive”, the outcome [2] was “inactive” and the outcome [3] was “inactive”. For the same compound, the outcome [4] was “inactive”, the outcome [5] was “inactive” and the outcome [6] was “inactive”.
